Active and inactive are the calls of the source. Unless noted, the rule behind the calls is not given here.
Legend:
[1] = HepG2 liver cancer cell viability effects, profiling panel, resazurin fluorescence, 24 h, PK04 Diversity Set (AID 1172); conditions: higher = more signal
[2] = basal S. cerevisiae growth modulation, no modifier, primary screen, OD600, strain BY4716, 24 h, basal condition (AID 1173); conditions: OD600, 24 h, higher = more signal, called active from +8 up or from −8 down
[3] = MM1S myeloma cell viability, profiling panel, resazurin fluorescence, basal, 24 h, PK04 Diversity Set (AID 1174); conditions: higher = more signal, called active from +8 up or from −8 down;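 note: MM1S multiple myeloma cell line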
[4] = target: Dihydroorotate dehydrogenase (quinone), mitochondrial (Plasmodium falciparum (isolate 3D7)) (UniProt Q08210); experiment: PfDHODH enzyme inhibitors, primary screen, biochemical, C-terminal His tag, absorbance 600 nm (AID 1175); conditions: DCIP absorbance 600 nm, higher = more signal, called active from +8 up or from −8 down;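 note: recombinant parasite enzyme with a five histidine tag at its C terminus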
[5] = P. aeruginosa biofilm formation inhibitors, primary screen, strain PAO1, LB-PBS medium, absorbance 600 nm (AID 1176); conditions: P. aeruginosa PAO1 growth/biofilm, A600, 12 h; higher = more signal
[6] = S. cerevisiae RM11-1a growth modifiers, primary screen, strain RM11-1a, OD600, basal, 24 h (AID 1177); conditions: OD600, 24 h, higher = more signal, called active from +8 up or from −8 down;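 note: cultures grown under basal conditions with no added stressor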
[7] = E. coli acrAB mutant growth effects, primary screen, E. coli filamentation inducers, strain DRC39, OD650, 24 h (AID 1178); conditions: higher = more signal, called active from +8 up or from −8 down;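 note: growth measured as culture turbidity by optical density at 650 nm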
[8] = E. coli acrAB mutant growth effects, primary screen, E. coli filamentation inducers, strain DRC39, OD650, 48 h (AID 1179);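 note: screen aims at cell division blockers that make cells filament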; conditions: E. coli DRC39 delta-acrAB growth, higher = more signal, called active from +8 up or from −8 down
[9] = RPMI8226 myeloma cell viability, profiling panel, resazurin fluorescence, basal, 24 h, PK04 Diversity Set (AID 1180); conditions: higher = more signal;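 note: RPMI8826 multiple myeloma cell line at 5000 cells per well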
[10] = target: E3 ubiquitin-protein ligase XIAP (Homo sapiens) (UniProt P98170); experiment: XIAP binders, primary screen, biophysical, small-molecule microarray, fluorescence 635 nm (AID 1181); conditions: small-molecule microarray binding, higher = more signal;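 note: score merges 667 nm emission and signal to noise over triplicate slides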
[11] = system: XIP peptide (Xip251-270) binding; experiment: small-molecule binders of XIP peptide, primary screen, biochemical, small-molecule microarray, fluorescence 635/667 nm, 0.1 µg/mL protein (AID 1182); conditions: fluorescent protein binding, 635 nm, higher = more signal, called active from +8 up or from −8 down
[12] = system: XIP peptide (Xip251-270); experiment: small-molecule binders of XIP peptide, primary screen, biochemical, small-molecule microarray, fluorescence 635/667 nm, 0.5 µg/mL protein (AID 1183); conditions: small-molecule microarray binding, fluorescence 635 nm; higher = more signal
[13] = Plasmodium falciparum growth inhibition, primary screen, strain 3D7, DAPI fluorescence, 100 nL (AID 1184);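 note: parasites grown inside human red blood cells in medium with human serum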; conditions: P. falciparum 3D7 growth, 3 d, higher = more signal
[14] = target: Homeobox protein Hox-A13 (Mus musculus) (UniProt Q62424); experiment: inhibitors of HoxA13-DNA binding, primary screen, biochemical, fluorescence polarization, labeled oligonucleotide (AID 1185); conditions: 15 min, higher = more signal, called active from +8 up or from −8 down
Chain of Homeobox protein Hox-A13 (Mus musculus) (Q62424 whole entry, looked up): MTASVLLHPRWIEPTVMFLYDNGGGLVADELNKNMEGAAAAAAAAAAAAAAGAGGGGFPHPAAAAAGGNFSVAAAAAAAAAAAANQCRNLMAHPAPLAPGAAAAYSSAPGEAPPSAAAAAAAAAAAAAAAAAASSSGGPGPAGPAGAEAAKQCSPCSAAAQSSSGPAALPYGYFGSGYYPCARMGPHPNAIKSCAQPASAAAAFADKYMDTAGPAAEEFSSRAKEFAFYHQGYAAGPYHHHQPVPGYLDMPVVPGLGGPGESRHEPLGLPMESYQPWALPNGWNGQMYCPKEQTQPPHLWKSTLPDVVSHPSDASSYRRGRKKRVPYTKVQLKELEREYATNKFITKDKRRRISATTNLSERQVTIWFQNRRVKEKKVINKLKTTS

Chain of E3 ubiquitin-protein ligase XIAP (Homo sapiens) (P98170 whole entry, looked up): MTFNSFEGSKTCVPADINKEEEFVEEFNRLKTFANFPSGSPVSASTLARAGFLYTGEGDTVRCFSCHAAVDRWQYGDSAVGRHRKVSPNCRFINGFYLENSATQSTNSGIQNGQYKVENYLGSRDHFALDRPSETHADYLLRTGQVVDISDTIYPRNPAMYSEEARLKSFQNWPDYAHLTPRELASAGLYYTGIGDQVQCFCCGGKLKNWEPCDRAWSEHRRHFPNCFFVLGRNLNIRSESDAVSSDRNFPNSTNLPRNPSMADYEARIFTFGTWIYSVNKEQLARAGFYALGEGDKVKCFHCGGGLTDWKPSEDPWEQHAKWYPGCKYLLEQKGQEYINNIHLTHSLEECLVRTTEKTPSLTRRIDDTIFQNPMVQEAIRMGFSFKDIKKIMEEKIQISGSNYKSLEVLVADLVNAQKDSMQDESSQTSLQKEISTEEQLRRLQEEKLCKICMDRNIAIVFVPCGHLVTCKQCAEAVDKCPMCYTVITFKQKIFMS
Chain of Dihydroorotate dehydrogenase (quinone), mitochondrial (Plasmodium falciparum (isolate 3D7)) (Q08210 whole entry, looked up): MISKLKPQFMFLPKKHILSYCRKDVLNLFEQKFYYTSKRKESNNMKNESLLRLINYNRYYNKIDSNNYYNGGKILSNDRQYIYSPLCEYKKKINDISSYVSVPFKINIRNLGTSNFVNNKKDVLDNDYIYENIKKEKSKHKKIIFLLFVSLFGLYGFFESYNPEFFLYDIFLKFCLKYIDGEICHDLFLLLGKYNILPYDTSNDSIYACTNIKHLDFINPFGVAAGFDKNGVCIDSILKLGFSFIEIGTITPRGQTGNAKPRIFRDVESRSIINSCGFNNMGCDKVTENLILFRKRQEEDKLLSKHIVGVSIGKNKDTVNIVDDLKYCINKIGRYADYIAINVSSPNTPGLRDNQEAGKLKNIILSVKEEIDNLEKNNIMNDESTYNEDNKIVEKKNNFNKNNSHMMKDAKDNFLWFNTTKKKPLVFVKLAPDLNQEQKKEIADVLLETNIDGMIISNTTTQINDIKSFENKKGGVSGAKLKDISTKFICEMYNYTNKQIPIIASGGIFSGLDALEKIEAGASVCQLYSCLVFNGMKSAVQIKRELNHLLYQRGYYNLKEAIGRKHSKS

Row | Structure (SMILES) | z-score [1] | z-score [2] | z-score [3] | composite z-score [4] | z-score [5] | z-score [6] | z-score [7] | z-score [8] | z-score [9] | composite z-score [10] | composite z-score [11] | composite z-score [12] | z-score [13] | z-score [14]
1 | COCOc1ccc(Br)cc1C(=O)C=Cc1ccc2c(c1)OCO2 | -2.37 | -3.33 (inactive) | -3.86 (inactive) | -1.1 (inactive) | 1.01 (inactive) | 0.616 (inactive) | 0.725 (inactive) | 0.253 (inactive) | -3.36 | -0.0076 | 0.268 (inactive) | 0.627 | -1.42 | -0.353 (inactive)
2 | CCCNC(=O)OC[C@H]1O[C@H](CCON=C[C@@H](NS(=O)(=O)c2ccc(C)cc2)[C@H](C)C=CCC(=O)OC)C=C[C@@H]1Oc1ccc(OC)cc1 | -0.765 | 0.0177 (inactive) | 0.0958 (inactive) | 0.216 (inactive) | 0.311 (inactive) | -0.803 (inactive) | 0.101 (inactive) | -0.138 (inactive) | 0.732 | -0.207 | -0.349 (inactive) | -0.501 | -0.862 | -4.48 (inactive)
3 | COC(=O)[C@H](CCSC)NC(=O)CC=C[C@@H](C)CO | -0.838 | 0.0957 (inactive) | 0.311 (inactive) | 0.521 (inactive) | -0.895 (inactive) | 0.489 (inactive) | -1.07 (inactive) | -0.576 (inactive) | 0.475 | 0.262 | -0.0999 (inactive) | 0.334 | -0.979 | -0.265 (inactive)
4 | COC(=O)[C@H](C)NC(=O)CCC1CC(OC(=O)NCc2ccc3c(c2)OCO3)CC2(CCCC(COC(=O)NCCCN3CCCC3=O)O2)O1 (stereo partly drawn) | 0.161 | 0.58 (inactive) | -0.0358 (inactive) | 0.184 (inactive) | 0.226 (inactive) | 1.04 (inactive) | 0.7 (inactive) | -0.028 (inactive) | 0.0805 | -0.245 | 0.045 (inactive) | 0.612 | -1.84 | -5.61 (inactive)
5 | CCOC(=O)[C@H](Cc1ccccc1)NC(=O)CCC1CC(OC(=O)NCc2ccc3c(c2)OCO3)CC2(CCCC(COC(=O)NCCc3ccc(Cl)cc3)O2)O1 (stereo partly drawn) | -0.202 | -0.65 (inactive) | 0.366 (inactive) | -1.47 (inactive) | 0.769 (inactive) | -1.72 (inactive) | -0.226 (inactive) | -0.756 (inactive) | -0.759 | -0.133 | 0.0608 (inactive) | 0.563 | -1.78 | -1.76 (inactive)
6 | CCCNC(=O)OC[C@H]1O[C@H](CCON=C2c3cc(OC)ccc3O[C@H](c3cccc(OC)c3)[C@H]2O)C=C[C@@H]1Oc1ccc(OC)cc1 | -0.286 | 0.668 (inactive) | -0.801 (inactive) | 0.159 (inactive) | 0.724 (inactive) | 0.391 (inactive) | 0.885 (inactive) | -0.034 (inactive) | -0.384 | 0.02 | 0.328 (inactive) | 0.693 | 0.365 | -1.94 (inactive)
7 | CC(=O)OC[C@H]1O[C@H](CC=NOCC[C@@H]2C=C[C@H](OC(C)=O)[C@@H](COC(C)=O)O2)C=C[C@@H]1OC(C)=O | 0.149 | 0.0167 (inactive) | 0.0092 (inactive) | -0.0986 (inactive) | 0.229 (inactive) | 0.0282 (inactive) | 0.847 (inactive) | 0.66 (inactive) | 0.117 | 0.287 | -0.0772 (inactive) | 0.677 | 0.256 | -0.963 (inactive)
8 | CCOC(=O)CCN1C(=O)[C@H]2[C@@H]3C(=CC[C@H]2C1=O)C(=O)[C@H]1O[C@H]1[C@H]3O | -0.423 | -0.894 (inactive) | -5.48 (inactive) | -0.369 (inactive) | 0.0335 (inactive) | -0.548 (inactive) | -0.254 (inactive) | 0.322 (inactive) | -2.2 | -0.0812 | -0.0103 (inactive) | -0.465 | -1.5 | -4.11 (inactive)
9 | CC(C)(C)N1C(=O)[C@H]2[C@H]3[C@H](O)[C@H](O)CC(=NNC(=O)OCc4ccccc4)[C@@H]3CC[C@H]2C1=O | -0.169 | 0.216 (inactive) | -0.484 (inactive) | -0.111 (inactive) | -0.413 (inactive) | -0.168 (inactive) | 0.223 (inactive) | 0.342 (inactive) | -0.376 | -0.102 | 0.0863 (inactive) | 0.195 | 2.05 | 0.408 (inactive)
10 | CC(=O)OC[C@H]1O[C@H](CC=NOC(C)CN2CCCc3nc(C)c(C)cc32)C=C[C@@H]1OC(C)=O (stereo partly drawn) | -0.368 | -0.494 (inactive) | 0.161 (inactive) | 0.159 (inactive) | -0.373 (inactive) | 0.634 (inactive) | 0.603 (inactive) | -0.147 (inactive) | 0.12 | 0.145 | 1.29 (inactive) | 0.618 | -0.224 | -6.1 (inactive)
11 | CC(C)(C)N1C(=O)[C@H]2[C@H]3[C@H](O)[C@H](O)CC(=NNC(=O)OCc4ccccc4)[C@H]3CC[C@H]2C1=O | -0.558 | -4.15 (inactive) | 0.0137 (inactive) | -2.25 (inactive) | 0.118 (inactive) | -0.589 (inactive) | 0.352 (inactive) | -0.645 (inactive) | -0.198 | 0.0282 | -0.401 (inactive) | 0.764 | -1.37 | -3.42 (inactive)
12 | CO[C@@H]1COC(=O)[C@H](CCSC)NC(=O)CC=C[C@@H](C)COC(=O)[C@@H]2CCCN2C(=O)CC=C[C@H]1C | 0.64 | -0.691 (inactive) | 0.89 (inactive) | -0.0517 (inactive) | -0.92 (inactive) | -0.572 (inactive) | -0.0629 (inactive) | -0.733 (inactive) | 0.652 | -0.0277 | 0.665 (inactive) | 0.352 | -0.494 | 0.213 (inactive)
13 | O=C1[C@H]2CCn3c(=O)n(-c4ccccc4)c(=O)n3[C@H]2[C@H](O)[C@@H]2O[C@H]12 | -0.507 | -0.251 (inactive) | -0.468 (inactive) | -0.106 (inactive) | -0.212 (inactive) | -0.303 (inactive) | -0.447 (inactive) | -0.489 (inactive) | -0.579 | -0.287 | -0.0756 (inactive) | 0.614 | -0.815 | -0.418 (inactive)
14 | CC(C)=NO[C@H](C)c1cn([C@@H]2COC[C@H]2O)nn1 | -1.51 | -0.0346 (inactive) | -0.508 (inactive) | 0.0741 (inactive) | 0.101 (inactive) | -0.683 (inactive) | 0.504 (inactive) | 0.82 (inactive) | -0.469 | -0.152 | 0.496 (inactive) | 0.0358 | 0.672 | 0.141 (inactive)
15 | C[C@@H]1C=CCC(=O)OC[C@H](C)C(=O)N[C@@H](Cc2ccccc2)C(=O)OC1 | -0.42 | -1.13 (inactive) | 0.489 (inactive) | -2.99 (inactive) | -0.355 (inactive) | -0.868 (inactive) | 0.0826 (inactive) | -0.0419 (inactive) | 0.394 | -0.0669 | -0.478 (inactive) | -0.0947 | -1.55 | 2.57 (inactive)
16 | CC(CCN1CCCc2nc(C)c(C)cc21)=NO[C@H](C)c1cn([C@@H]2COC[C@H]2O)nn1 | -0.537 | 0.593 (inactive) | -0.144 (inactive) | -0.0105 (inactive) | -0.525 (inactive) | 0.836 (inactive) | 0.973 (inactive) | 0.741 (inactive) | -1.6 | 0.0264 | -0.0434 (inactive) | 0.588 | 0.612 | -6.65 (inactive)
17 | CC[C@@H](c1ccccc1)n1c(=O)n2n(c1=O)[C@H]1[C@H](O)[C@@H]3O[C@@H]3C(=NOCc3ccccc3)[C@H]1CC2 | -1.67 | -1.04 (inactive) | -2.51 (inactive) | 0.149 (inactive) | -0.0819 (inactive) | -0.15 (inactive) | -0.527 (inactive) | -0.95 (inactive) | -2.34 | -0.0062 | 0.265 (inactive) | 0.539 | -1.81 | -4.2 (inactive)
18 | CC(CCN1CCc2nc(-c3ccccc3)c(-c3ccccc3)cc2C1)=NO[C@@H](C)c1cc(-c2c(C)cc(C)cc2C)no1 | -0.377 | -1.7 (inactive) | 0.553 (inactive) | -2.15 (inactive) | -0.634 (inactive) | -0.482 (inactive) | -1.04 (inactive) | -1.01 (inactive) | 0.812 | -0.209 | 1.27 (inactive) | 0.416 | -1.31 | 0.713 (inactive)
19 | COC(=O)[C@H](Cc1ccccc1)NC(=O)[C@@H](C)CO | -0.427 | -0.462 (inactive) | -0.0481 (inactive) | -2.16 (inactive) | 0.733 (inactive) | 0.0469 (inactive) | -1.48 (inactive) | -0.84 (inactive) | -0.376 | 0.0154 | -0.285 (inactive) | -0.9 | -1.23 | 1.16 (inactive)
20 | COC(=O)[C@@H]1CC[C@H](C)[C@@H](c2ccc(Br)cc2)N1C(=O)C(F)(F)F | 0.0841 | -0.475 (inactive) | 0.27 (inactive) | 0.724 (inactive) | 0.213 (inactive) | 1.21 (inactive) | -0.0765 (inactive) | -0.204 (inactive) | 0.399 | 0.0225 | 0.0945 (inactive) | -0.635 | -0.541 | -0.733 (inactive)
21 | CON=C1c2cc(OC)ccc2O[C@H](c2cccc(OC)c2)[C@H]1O | 0.291 | -5.98 (inactive) | 0.322 (inactive) | -0.469 (inactive) | -0.455 (inactive) | -0.175 (inactive) | 0.489 (inactive) | 0.957 (inactive) | 0.411 | 0.418 | 0.906 (inactive) | 0.464 | 0.924 | -0.365 (inactive)
22 | CCOC(=O)CCN1C(=O)[C@H]2[C@H]3[C@H](O)[C@H](O)CC(=O)[C@@H]3CC[C@H]2C1=O | 1.09 | -0.375 (inactive) | 0.344 (inactive) | 0.462 (inactive) | -0.708 (inactive) | -0.405 (inactive) | -0.512 (inactive) | -0.897 (inactive) | 0.651 | 0.0408 | 0.0603 (inactive) | 0.61 | -0.0726 | -2.98 (inactive)
